# Test results: PubChem BioAssay AID602193 (The Scripps Research Institute Molecular Screening Center, 2012)
# The campaign covered roughly 1,600 compounds. About 410 (26%) were called active.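 Rule for the calls: active = mean inhibition over triplicates above the low-control well mean plus 3 SD, set per campaign (cut at about 13% in these data); inactive = the rest.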 These entries were drawn from the full list.
# Experiment: forskolin-stimulated cAMP inhibition in U2OS – cell-based, TR-FRET, triplicate, counter-screen for MC4R biased antagonist project (AID 602193);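 note: signal is single emission at 671 nm which falls as cellular cAMP rises; 0% = forskolin-stimulated wells and 100% = buffer without forskolin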
# Conditions: parental U2OS, LANCE TR-FRET, at 6.5 µM, hits give high values
row,SMILES,inhibition
1,Cc1c(CCC(=O)O)c(=O)oc2cc(OCc3ccc(Br)cc3)ccc12,2.85% (inactive)
2,COc1ccc(Cl)cc1-c1cc(C(=O)Nc2cc(OC)c(OC)c(OC)c2)[nH]n1,-12.1% (inactive)
3,O=C(Nc1ccc(F)c([N+](=O)[O-])c1)C1CC(=O)N(Cc2ccccc2)C1 (configuration not stated),8.59% (inactive)
4,COc1ccc2oc(N)c(C=O)c(=O)c2c1,-1.23% (inactive)
5,Cc1ccc(S(=O)(=O)CCC(=O)OCC(=O)N(C)Cc2ccccc2)cc1,1.96% (inactive)
6,CCOC(=O)c1cc(C)nc(S(C)(=O)=O)c1C#N,9.09% (inactive)
7,Cc1ccc(NC(=O)COC(=O)CNC(=O)c2ccc(Cl)cc2Cl)cc1S(=O)(=O)N1CCOCC1,7.9% (inactive)
8,Cc1ccc(NC(=O)C(C)OC(=O)Cc2c[nH]c3ccccc23)cc1S(=O)(=O)N1CCOCC1 (configuration not stated),2.7% (inactive)
9,O=C(COC(=O)Cn1cnc2ccccc2c1=O)NCC12CC3CC(CC(C3)C1)C2,19% (active)
10,N#Cc1c(-c2cccs2)nc(SCC(=O)c2ccc(Br)cc2)[nH]c1=O,12.9% (inactive)
11,Cc1ccc(C)c(S(=O)(=O)N2CCN(CC(=O)Nc3ccc([N+](=O)[O-])cc3)CC2)c1,-1.3% (inactive)
12,C#Cc1cc(N2CCN(C(=O)c3ccoc3)CC2)n2nc(-c3cccc(Cl)c3)cc2n1,6.98% (inactive)
13,O=C1/C(=C\c2ccc([N+](=O)[O-])cc2)CS(=O)(=O)C/C1=C/c1ccc([N+](=O)[O-])cc1,26.1% (active)
14,CCCC(C(=O)n1nc(C)cc1C)C(NS(=O)(=O)c1ccc(C)cc1)c1ccccc1 (configuration not stated),3.42% (inactive)
15,CCOC(=O)c1c(NC(=O)CCl)sc(C(=O)N(CC)CC)c1C,17.7% (active)
16,CCOC(=O)CSc1nc(N2CCOCC2)c2c(c1C#N)CC(C(C)C)OC2 (configuration not stated),3.57% (inactive)
17,O=C(NC1=CC(=O)c2ccccc2C1=O)c1ccccc1,-5.71% (inactive)
18,CCOC(=O)c1c(-c2ccccc2)oc2cc(Br)c(O)c(C=O)c12,30.2% (active)
19,COc1ccccc1N(CC(=O)N/N=C(\C)c1ccccc1O)S(=O)(=O)c1ccc(C)cc1,5.78% (inactive)
20,CC(NS(=O)(=O)c1ccc(Br)cc1)C(=O)NCC1CCCO1 (configuration not stated),4.96% (inactive)
21,Cc1c(Cl)cccc1NC(=O)[C@@]1(CC(=O)O)CC(/C=C/c2ccccc2)=NO1,0.29% (inactive)
22,O=C(c1ccc2c(c1)N(Cc1ccc(F)cc1)C(=O)c1ccccc1S2(=O)=O)N1CCN(c2ccccn2)CC1,1.79% (inactive)
23,CN(C)C(CNC(=O)CCCOc1ccccc1)c1ccco1 (configuration not stated),-0.67% (inactive)
24,COc1ccc2sc(-c3ccc(S(C)(=O)=O)cc3)c(-c3ccc(C(N)=O)cc3)c2c1,6.51% (inactive)
25,O=C(Nc1ccccc1Cl)/C(Cl)=C(\Cl)S(=O)c1ccccc1 (configuration not stated),-0.54% (inactive)
26,O=C(OCC(=O)N1CCCCCC1)c1cnc(Cl)c(Cl)c1,21.2% (active)

row,SMILES,inhibition
1,O=C(Cn1nnc2ccccc2c1=O)Nc1cc(C(F)(F)F)ccc1N1CCOCC1,-0.34% (inactive)
2,C=Cn1c(C(=O)O)ccc1-c1ccc(OC)cc1,-3.83% (inactive)
3,COc1ccc(CCNC(=O)COC(=O)c2cnc(Cl)c(Cl)c2)cc1,17.2% (active)
4,O=C(Nc1nnc(Cc2ccc(Cl)cc2)s1)c1cccnc1,-0.09% (inactive)
5,Cc1cccc(OCC(O)Cn2c(N3CCCCC3)nc3c2c(=O)[nH]c(=O)n3C)c1 (configuration not stated),2.12% (inactive)
6,COc1ccc(-n2nc(C(=O)Nc3cc(OC)c(OC)c(OC)c3)c3ccccc3c2=O)c(OC)c1,6.04% (inactive)
7,Cc1nc2ccccc2c(=O)n1NC(=O)c1ccc(Cl)c([N+](=O)[O-])c1,18.5% (active)
8,COc1ccc(/C=N/OCC(=O)N(Cc2ccccc2)c2ccccc2C(=O)O)cc1,-3.38% (inactive)
9,CC(=O)N1CCN(S(=O)(=O)c2c(F)cc(F)c(Cl)c2F)CC1,15.9% (active)
10,COC(=O)[C@H](Cc1ccccc1)NC(=O)[C@@H]1C[C@H]1[C@@H](NC(=O)OCc1ccccc1)c1ccccc1,12% (inactive)
11,CC(C)Oc1ccc(/C=C(\NC(=O)/C=C/c2ccco2)C(=O)NCCc2nc3ccccc3[nH]2)cc1,2.02% (inactive)
12,Cc1ccc(-c2nnc(CN3CCN(C)CC3)o2)cc1,-0.67% (inactive)
13,CCOc1ccc(Nc2nc(Cl)nc(N3CCN(c4ccc(OC)cc4)CC3)n2)cc1,11.2% (inactive)
14,COc1ccc(CCNC(=O)c2cnc(Cl)c(Cl)c2)cc1,13.7% (active)
15,CN(CC(=O)NCCc1ccccn1)S(=O)(=O)c1ccc(Cl)cc1,-1.11% (inactive)
16,Cc1ccc(S(=O)(=O)N(C)CC(=O)OCC(=O)N2CC(=O)Nc3ccccc32)cc1,17.6% (active)
17,COc1ccc(-c2nc3n(c(=O)c2C#N)CCS3)c(OC)c1,-2.32% (inactive)
18,CC1(C)Cc2ccccc2-c2[nH]c(=S)[nH]c(=O)c21,22.1% (active)
19,CSc1nnc(NC(=O)c2nc(S(=O)(=O)Cc3ccc(C)cc3)ncc2Cl)s1,26.5% (active)
20,COc1ccc(C(C)C)cc1S(=O)(=O)Nc1ncn[nH]1,0.13% (inactive)
21,Cc1ccc(C(C(=O)NCC2CCCO2)N(C(=O)c2snc(C(N)=O)c2N)c2ccc(C(C)C)cc2)o1 (configuration not stated),0.79% (inactive)
22,COc1cccc(OC)c1C(=O)Nc1c(C(=O)N2CCN(c3ccccn3)CC2)oc2ccccc12,-1.8% (inactive)
23,Cc1ccc(NS(=O)(=O)c2ccc(C)c(NC(=O)COc3ccc4ccccc4c3)c2)c(C)c1,2.54% (inactive)
24,COCCCNC(=O)/C(C#N)=C/c1c(N2CCCCCC2)nc2ccccn2c1=O,9.32% (inactive)
25,Cc1ccc(CSc2nnc(-c3cnccn3)n2C)cc1,-1.1% (inactive)
26,COc1ccc(C(C[N+](=O)[O-])n2nc(C)cc2C)cc1 (configuration not stated),16.1% (active)

row,SMILES,inhibition
1,Cc1ccc(OCC(=O)Nc2ccc(NC(=O)c3cccs3)cc2)c(C)c1,-2.94% (inactive)
2,O=C(COC(=O)c1c2c(nc3ccccc13)CCCC2)c1ccc(Br)s1,4.15% (inactive)
3,O=S(=O)(NCc1ccco1)c1cnc(Cl)c(Cl)c1,21.1% (active)
4,O=C(Nc1nccs1)c1cc(S(=O)(=O)N2CCOCC2)c(Cl)cc1Cl,10.5% (inactive)
5,O=C(COC(=O)[C@H](Cc1ccccc1)NC(=O)c1cccs1)Nc1cc(F)ccc1F,13.2% (active)
6,CCCCOC(=O)CNc1nnc(SCC(=O)OCC)[nH]c1=O,34.4% (active)
7,CC(C)(C)OC(=O)N1CCC(NC(=O)c2[nH]cnc2C(=O)N[C@@H](Cc2ccccc2)C(=O)OCc2ccccc2)CC1,16.5% (active)
8,CCN(CC(=O)NCCCN1CCOCC1)S(=O)(=O)c1cc(Cl)ccc1Cl,-1.05% (inactive)
9,Cc1ccc(S(=O)(=O)N(C)CC(=O)OCC(=O)Nc2ccccc2)cc1,14.4% (active)
10,Cc1ccc(NC(=O)c2c(NC(=O)CCC(=O)O)sc3c2CCCCC3)cc1,3.65% (inactive)
11,CCOC(=O)C(C)n1cnc2sc(C)c(C)c2c1=O (configuration not stated),4.97% (inactive)
12,N#C/C=C1\Sc2ccccc2C(=O)N1CC(=O)N1CCN(S(=O)(=O)c2ccccc2)CC1,7.11% (inactive)
13,Cc1ccccc1-c1n[nH]c(=S)n1/N=C/c1ccc(-c2ccccc2Br)o1,0.55% (inactive)
14,Cc1ccc(Sc2ccc(NC(=O)c3ccc(F)cc3)cc2C#N)cc1,5.25% (inactive)
15,O=C(NCCc1c[nH]c2ccccc12)c1cccc(Br)c1,2.29% (inactive)
16,O=C(NCC1CCN(Cc2ccccc2Cl)CC1)Nc1cccc(Cl)c1,-1.82% (inactive)
17,CC(=O)Nc1ccc(Sc2ccccc2C(=O)N2CCCC2)cn1,-1.96% (inactive)
18,Cc1nnc(N/N=C/C2CC=CCC2)[nH]c1=O (configuration not stated),-2.01% (inactive)
19,COc1ccc(-c2n[nH]c(C)c2-c2ccccc2OC)c(O)c1,4.68% (inactive)
20,COc1ccc(Oc2c(Cl)cnn(-c3ccccc3)c2=O)cc1,38.1% (active)
21,O=C(CSc1nc2ccc(Nc3nc(N4CCOCC4)nc(N4CCOCC4)n3)cc2s1)NCc1ccco1,-2.96% (inactive)
22,O=C(O)CCn1cc(/C=C/C(=O)c2ccc(Cl)cc2)c(-c2cccc(Br)c2)n1,-0.6% (inactive)
23,COC(=O)c1sc(-c2ccc(C(C)(C)C)cc2)cc1NC(=O)/C=C/C(=O)O,1.28% (inactive)
24,CC1(C)C(c2cccs2)=[N+]([O-])C2(CCCCC2=O)N1O (configuration not stated),-3.22% (inactive)
25,CC(C)Oc1c(Br)cc(Br)cc1/C=N/NC(N)=S,19.3% (active)
